Compound activity as filed in PubChem BioAssay.
BoNT-F LC inh – BoNT/F light chain protease inhibitors, primary screen, biochemical, flow cytometry, MLPCN library. Multiplex microsphere protease cleavage assay. AID 588497, 2011. inhibition, % at 10 µM. 360,000 compounds, 0.22% hits; in the data active = inhibition above about 35%, passing the limit was not always enough; inconclusive = no clear call, values can overlap the other calls
BoNT A protease – BoNT/A light chain protease inhibitors, primary screen, biochemical, flow cytometry, MLPCN library | Botulinum neurotoxin type A light chain protease (Clostridium botulinum A str. ATCC 3502) | multiplex microsphere protease substrate cleavage | inhibition, % at 10 µM | 360,000 compounds, 0.17% hits | AID 588499, 2011
Autofluor counter – counter-screen for toxin protease inhibitors: compound fluorescence; fluorescence intensity (concentration not given with the values); compound autofluorescence counterscreen, microsphere flow cytometry; hits give high values; 360,000 compounds, 3.1% hits; AID 624483; in the data active = fluorescence intensity above about 16000; inconclusive = no clear call, values can overlap the other calls
Anthrax LF prot – Bacillus anthracis LF protease inhibitors, primary screen, biochemical, multiplex microsphere, MLPCN library | Lethal factor (Bacillus anthracis), P15917 | multiplex microsphere protease cleavage assay | inhibition, % at 10 µM | 360,000 compounds, 0.12% hits | AID 588501, 2011
VHR inh abs – VHR1 phosphatase inhibitors, primary screen, biochemical, absorbance, uHTS; 290,000 compounds, 0.52% hits; recombinant VHR phosphatase, pNPP absorbance; AID 1654, 2009; inhibition, % at 13.3 µM; Dual specificity protein phosphatase 3 (Homo sapiens), P51452; in the data active = inhibition above about 50%
Target sequence (P51452 whole entry, looked up): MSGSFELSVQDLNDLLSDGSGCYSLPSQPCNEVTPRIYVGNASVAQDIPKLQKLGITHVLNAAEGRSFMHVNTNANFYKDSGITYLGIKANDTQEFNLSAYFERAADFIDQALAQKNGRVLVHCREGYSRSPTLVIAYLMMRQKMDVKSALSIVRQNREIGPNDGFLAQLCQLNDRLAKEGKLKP
MazEF act – activators of E. coli MazEF toxin-antitoxin RNase, primary screen, biochemical, fluorescence, uHTS; Endoribonuclease toxin MazF (Escherichia coli (strain K12)), P0AE70; FAM/BHQ RNA-DNA oligo cleavage fluorescence, 5 h; activation, % at 20 µM; 350,000 compounds, 0.32% hits; AID 504720, 2011; in the data active = activation above about 50%
Target sequence (P0AE70 whole entry, looked up): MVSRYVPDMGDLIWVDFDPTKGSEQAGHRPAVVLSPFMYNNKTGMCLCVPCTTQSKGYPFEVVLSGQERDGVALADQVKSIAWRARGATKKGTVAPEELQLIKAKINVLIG
Large screens that a line does not name were inactive. Only some compounds are listed: those with a hit (about 4.1% of all), similar ones and a draw of the others. Cut-off read from the data, not from the text of the source, unless noted: active = inhibition above about 30%; inconclusive = no clear call, values can overlap the other calls; inactive = below that.

CCc1ccc2nc(SCC(=O)N3CC(=O)Nc4ccccc43)c(C#N)cc2c1	MazEF act 83
Cc1ccc2nc(SCC(=O)Nc3ccc(C)c(Cl)c3)nc(=O)n2c1	MazEF act 74 (no result: VHR inh abs)
CC[n+]1c(/C=C/C=C/c2ccc(N(C)C)cc2)sc2ccccc21	BoNT-F LC inh active
COc1ccc(CC(=O)N/N=C/c2cccnc2)cc1OC	none
COc1ccc2nc(C(c3ccc(C)cc3)n3c(-c4ccccc4Br)nc4ccccc43)[nH]c2c1 (stereo not drawn)	none (no result: VHR inh abs, MazEF act)
CN(Cc1cccc(Cl)c1Cl)C(=O)c1cccc(S(=O)(=O)N2CCN(Cc3ccccc3)CC2)c1	none
O=C(OCCN1C(=O)c2cccc3c(N4CCOCC4)ccc(c23)C1=O)c1ccc(Cl)cc1	BoNT A protease 34
CNC(=S)N1N=C(c2ccc(Br)cc2)CC1c1ccc(Br)cc1 (stereo not drawn)	Autofluor counter 21159
COc1ccc(NC(=O)CCC(=O)N2CCC(c3ccccc3)=N2)cc1S(=O)(=O)N1CCCCC1	none (no result: VHR inh abs)
COc1cc(C(=O)OCC(=O)Nc2ccc3c(c2)OC(F)(F)O3)ccc1OCc1c(C)noc1C	none
Cc1c(CN2CCCCC2C)c(=O)n(-c2ccccc2)n1C (stereo not drawn)	BoNT A protease inconclusive, Autofluor counter 22027
Cc1cc(Cl)ccc1OCCCC(=O)N1CCN(C(=O)c2ccco2)CC1	Autofluor counter 21790
COCCNC(=O)C(c1ccc(O)cc1)N(Cc1cccs1)C(=O)CCC(=O)Nc1ccccn1 (stereo not drawn)	none
O=C(CCCCC(=O)NCCCc1ccccc1)NCCCc1ccccc1	BoNT-F LC inh inconclusive
CC(=O)c1c(N2CCC(C(N)=O)CC2)nc(=S)n(-c2ccccc2)c1C	Autofluor counter 22860
Nc1c2c(nc3c1CCCC3)CCCC2 (tested in a mixture with another compound)	none (no result: BoNT-F LC inh, BoNT A protease, Autofluor counter, Anthrax LF prot)
O=C(c1ccco1)N(Cc1ccccc1)Cc1ccccn1	none
COc1ccccc1NC(=O)c1ccc(NC(=O)COC(=O)c2cccnc2Cl)cc1	none (no result: VHR inh abs)
C=CCNC(=O)c1ccc(C(=O)c2ccccc2)cc1	Autofluor counter 23162
CCOC(=O)c1cnn(-c2cc(C(C)(C)C)nc3c(-c4ccccc4)c(C)nn23)c1N	BoNT A protease inconclusive, Autofluor counter 26542
CN1OC[C@@H]2CN(C(=O)C(C)(C)C)[C@H](c3cccc(Oc4ccccc4)c3)C[C@@H]21	none (no result: VHR inh abs)
COc1cccc(C(=O)NCc2ccc(N3CCN(C(=O)OC(C)(C)C)CC3)cc2)c1	Autofluor counter 20260
OCCN1CCN(CC(O)COCC2COc3ccccc3O2)CC1 (stereo not drawn)	none
CC1CCN(S(=O)(=O)N2CCCC(C(=O)NCc3ccccc3Cl)C2)CC1 (stereo not drawn)	none
Cc1ccc2c(COC(=O)c3ccc(C)c(C)c3)cc(=O)oc2c1	none
Cn1nc(C(=O)NC2CCCCC2)c2ccccc2c1=O	BoNT A protease inconclusive, Autofluor counter 21828
CN(C(=O)CSC1=NCCS1)c1ccccc1	VHR inh abs 51.6
Cc1[nH]c(=O)c(C#N)c2c1CCCC2	Autofluor counter 22068
Cc1ccc(NC(=O)c2c(C(F)(F)F)nn(C)c2SCc2ccc(Cl)cc2)cc1C	Autofluor counter 18135
O=C(c1ccc(S(=O)(=O)N2CCC(c3nc4ccccc4s3)CC2)cc1)N1CCCCC1	none (no result: VHR inh abs)
Cc1ccc(S(=O)(=O)c2nc(-c3ccc(F)cc3)oc2N2CCOCC2)cc1	none
O=C(/C=C/c1ccccc1Cl)NCc1ccccc1	Autofluor counter 20859
O=C(NCc1ccc2c(c1)OCO2)c1ccc(Br)cc1	BoNT-F LC inh inconclusive
O=C(CCc1ccccc1)NNC(=O)c1ccc(NC(=O)c2ccccc2)cc1	none
CC(NC(=O)/C=C/c1ccccc1[N+](=O)[O-])C1CC2CCC1C2 (stereo not drawn)	none
CCOC(=O)c1nnn(-c2nonc2N)c1-c1ccccc1	Autofluor counter 23505
COc1ccc2c(c1)[nH]c1c(=O)n(CC3CCCO3)cnc12 (stereo not drawn)	Autofluor counter 17272
Cc1cccn2c(=O)c(/C=C(\C#N)S(=O)(=O)c3ccccc3)c(N3CCC(C(N)=O)CC3)nc12	Autofluor counter 18714
CCn1c(SCC(N)=O)nc2cc(S(=O)(=O)N3CCOCC3)ccc21	none
CC(NC(=O)c1ccc([N+](=O)[O-])o1)C12CC3CC(CC(C3)C1)C2 (stereo not drawn)	none
CCS(=O)(=O)N1CCCC(c2nc(-c3cccc(OC)c3)no2)C1 (stereo not drawn)	Autofluor counter 23563
S=c1nc(-c2ccccc2)c(-c2ccccc2)n[nH]1	none
COc1ccc(C(=O)C2CCCN(Cc3cc(Cl)ccc3O)C2)c(OC)c1 (stereo not drawn)	none
Cc1nn(-c2ccccn2)c2c1C(=O)CC(C)(C)C2N=[N+]=[N-] (stereo not drawn)	none (no result: VHR inh abs)
COc1ccccc1NC(=O)CSc1ncn(-c2ccccc2)n1	BoNT A protease inconclusive, Autofluor counter 20548
COc1ccc(-c2noc(CCCC(=O)Nc3ccc(C(N)=O)cc3)n2)cc1	Autofluor counter 22075
Cc1cc(C(C)(C)C)ccc1OCC(=O)N/N=C\c1c(C)n(C)n(-c2ccccc2)c1=O	none
CC(CC(=O)NCc1ccccc1)C1CCCO1 (stereo not drawn)	Autofluor counter 19114
Cc1cc(C)c(S(=O)(=O)Nc2cc(C)on2)c(C)c1	none (no result: BoNT-F LC inh, BoNT A protease, Autofluor counter, Anthrax LF prot)
CC(=O)N(Cc1cc2cc(C)c(C)cc2n2nnnc12)CC1COCCO1 (stereo not drawn)	Autofluor counter 22636
Cc1nnc(NC(=O)c2sc3nc(-c4cccs4)cc(C(F)(F)F)c3c2N)s1	none
COc1cc(/C=C/C(=O)O)ccc1O	none (no result: VHR inh abs)
CCn1c(C)cc(C=C2C(=O)c3ccccc3C2=O)c1C	MazEF act 79
O=C(NCCCn1ccnc1)Nc1ccc(Cl)c(Cl)c1	none
CCC(C)(C)n1nnnc1C(c1cc2cc(OC)c(OC)cc2[nH]c1=O)N1CCc2ccccc21 (stereo not drawn)	Autofluor counter 24005
O=C(Nc1c[nH]c(=O)[nH]c1=O)c1cccc([N+](=O)[O-])c1	Autofluor counter inconclusive, VHR inh abs 56
Cc1ccccc1-c1nc(S(=O)(=O)c2ccc(Br)cc2)c(NCc2cccnc2)o1	Autofluor counter 20211
CCN(CC)c1ccc(/C=N/N(c2ccccc2)c2ccccc2)c(O)c1	none
Cc1nnc(NC(=O)CSc2nnc3c(n2)[nH]c2ccc(Br)cc23)s1	VHR inh abs 60
O=C1c2cccnc2C(=O)N1Cc1ccco1	none
